Paper PMC7819943, “Rice protein-binding microarrays: a tool to detect cis-acting elements near promoter regions in rice”
In all, about 68,000 sequences were measured (“fluorescence intensity (a.u.)”: median about 9,100, highest 2% from about 16,000 on). The entries come from a sample that favours the highest values as a whole.

Each sequence was assayed against OsWRKY34 (Oryza sativa, UniProt Q0JBA9 1-250) (assay: protein-binding microarray (RPBM); PBS, 2% BSA, 51.3 ng/ul salmon testes DNA, 50 uM zinc acetate, 200 nM TF, 25 C, 1 h; high values mean tight binding). Details: protein: recombinant; tags: N-terminal polyhistidine and DsRed monomer fusion (pET32a); label: CyDye5-dUTP incorporated in the synthesized complementary strand; 3' TTTTT single-stranded linker to array surface; dsDNA, one strand shown.
How it was run: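 An Axon 4000B scanner gave the binding signal as per-feature fluorescence intensity in arbitrary units. This followed washing of a custom Agilent array that had been incubated for 1 h at 25 °C with 200 nM protein in PBS, 2% BSA, salmon testes DNA and 50 µM zinc acetate. The proteins were transcription factors fused at the N-terminus to polyhistidine and DsRed, expressed in E. coli BL21-CodonPlus and purified on Ni–NTA.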

Chain of OsWRKY34 (Q0JBA9 entry or part of it): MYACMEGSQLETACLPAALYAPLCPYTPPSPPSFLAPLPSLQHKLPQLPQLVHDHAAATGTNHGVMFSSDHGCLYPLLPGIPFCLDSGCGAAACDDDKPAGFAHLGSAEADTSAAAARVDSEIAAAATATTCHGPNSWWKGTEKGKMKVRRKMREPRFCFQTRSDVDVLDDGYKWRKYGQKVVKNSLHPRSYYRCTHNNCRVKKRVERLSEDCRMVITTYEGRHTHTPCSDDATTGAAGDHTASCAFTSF

| Sequence | binding signal |
| --- | --- |
| AGAGGGGAGGGAGGAGGATTATGGTTTTTTTTCTCTAAAACGGAGTCACCTAGTGCAG | 16700 fluorescence intensity (a.u.) |
| TGTTTTTTCCTTTTTTTTTCTTTTCTTTTTCTCTCTTCCCCGGAGTCACCTAGTGCAG | 8200 fluorescence intensity (a.u.) |
| GACGAATGGTCAAACACGTACTAAAAAGTCAACGGTGTCACGGAGTCACCTAGTGCAG | 12200 fluorescence intensity (a.u.) |
| ACGTGTCGTTGACTTTTTATCACACGTTTAGCCATTCGTCCGGAGTCACCTAGTGCAG | 30200 fluorescence intensity (a.u.) |
| TTGCTCTCACATTTCGTGCACTACATCTTCTCGGTGGTCCCGGAGTCACCTAGTGCAG | 8380 fluorescence intensity (a.u.) |
| AACTACAACTATCTTGTTTTTATTTACACGCTTTTCAAACCGGAGTCACCTAGTGCAG | 8620 fluorescence intensity (a.u.) |
| TGGCTGCCGGACTTGGGAGGGACACTGGGTTGGTTGTGGGCGGAGTCACCTAGTGCAG | 9440 fluorescence intensity (a.u.) |
| ATTTGACGCCGTTACTTTTTTTAAAAATGTTTGGCCGTTCCGGAGTCACCTAGTGCAG | 8270 fluorescence intensity (a.u.) |
| TAGATGACGCCGTTGATTTTTTTCTCACATATTTGACCATCGGAGTCACCTAGTGCAG | 10700 fluorescence intensity (a.u.) |
| TGGTGGCGTCTGTATTGGGTTTCTTTCTCCAAGTTATATTCGGAGTCACCTAGTGCAG | 9710 fluorescence intensity (a.u.) |
| TTGAGTTGTGTTCTTGGTTGGGGAGGAGGAGGAGGAGATGCGGAGTCACCTAGTGCAG | 15100 fluorescence intensity (a.u.) |
| ACGACGAGGTCGCTTTTTTCTTGTTGGGCTGGGCTGGGATCGGAGTCACCTAGTGCAG | 21800 fluorescence intensity (a.u.) |
| AATGGTCAAACATGTGAGAAAAAGTCAACGGCGTTATCTACGGAGTCACCTAGTGCAG | 15500 fluorescence intensity (a.u.) |
| AAATTTGTTATTTTTGTTTCGAATTATATAATTCGAATTTCGGAGTCACCTAGTGCAG | 9450 fluorescence intensity (a.u.) |
| AACACCACGCCGCGCGCTCCACGGCAACGCAACGCAGGAACGGAGTCACCTAGTGCAG | 8720 fluorescence intensity (a.u.) |
| ATGTGGGTGTGGCATTGTTGGTGTCGGCTGCGCCGCAGCCCGGAGTCACCTAGTGCAG | 9630 fluorescence intensity (a.u.) |
| AACCCACCTGCACGCACCGTCCTTACCTCTGTTCGATTGACGGAGTCACCTAGTGCAG | 16800 fluorescence intensity (a.u.) |
| AGACAAACTCTGGTTTCCGTGTCCAACGTTTGACCGTTCGCGGAGTCACCTAGTGCAG | 11300 fluorescence intensity (a.u.) |
| TGTTATTGTCCTGTATCAGTCCCGTGCTGTTTTTCTCTTTCGGAGTCACCTAGTGCAG | 13000 fluorescence intensity (a.u.) |
| CAGGCATGTCCAGTATAGGTGTTATTATATTTTATTATTACGGAGTCACCTAGTGCAG | 8910 fluorescence intensity (a.u.) |
| CACACACACTGCACTTCGGCTCACTCTCTCCACTGTTCTTCGGAGTCACCTAGTGCAG | 16700 fluorescence intensity (a.u.) |
| TAGTTTTCTCAGGTGTTTGGGAATTGGTTGGTGAAGATGACGGAGTCACCTAGTGCAG | 9450 fluorescence intensity (a.u.) |

| Sequence | binding signal |
| --- | --- |
| TGGGTGGTGTTGGTTTTGCATGGTAGACGCGGGGTCCGATCGGAGTCACCTAGTGCAG | 18400 fluorescence intensity (a.u.) |
| AGTGTTCTAGACTTACGGGTTACGGTTTTTTTTGTTAGAGCGGAGTCACCTAGTGCAG | 8090 fluorescence intensity (a.u.) |
| TTATCAAATTCCGATCAAATCATTCCTCGTCGGCGTCCATCGGAGTCACCTAGTGCAG | 8880 fluorescence intensity (a.u.) |
| ACTGGTCGAACCTTGGCGGGGAGGGGCCGGCCGGCCTCATCGGAGTCACCTAGTGCAG | 8640 fluorescence intensity (a.u.) |
| GGGCGGAGGCGGGGATCGCGGCGGGAGGGGTGGATCCATGCGGAGTCACCTAGTGCAG | 17400 fluorescence intensity (a.u.) |
| AGACATTTTTCTTTCTCGTGGATATTTACGCCTTTCTTGACGGAGTCACCTAGTGCAG | 8790 fluorescence intensity (a.u.) |
| TTAATTACTTCCTTTTCTTTTCTTTTCTTTTCCTTTTTTTCGGAGTCACCTAGTGCAG | 8110 fluorescence intensity (a.u.) |
| CGCTTCCATCTCTCTCTGTCTCTCTTCTTTTTGACCTCTTCGGAGTCACCTAGTGCAG | 11900 fluorescence intensity (a.u.) |
| GCGGAGGAGGGCGGGAGGAAGCGGGTGGCGGCGGCGGAGTCGGAGTCACCTAGTGCAG | 10900 fluorescence intensity (a.u.) |
| GGGGTGGCGGTGGCGGTGGTGGTGGTGGTGGTGGTGGAGTCGGAGTCACCTAGTGCAG | 41600 fluorescence intensity (a.u.) |
| GATTTAGCCAGTATAATTTGGCTTCTTACCTATCCATTTTCGGAGTCACCTAGTGCAG | 9130 fluorescence intensity (a.u.) |
| TCGTTACATGTTCTTTCATTCTCGTATTGCATTATCTGCTCGGAGTCACCTAGTGCAG | 9260 fluorescence intensity (a.u.) |
| TTCCTGGTTGCTTCTTTTGCAGTTTTTTTTTTCCCTTCCTCGGAGTCACCTAGTGCAG | 10100 fluorescence intensity (a.u.) |
| CAATCCATCAAACATGCAGTCAAGGTGTATTATTCAGTATCGGAGTCACCTAGTGCAG | 9880 fluorescence intensity (a.u.) |
| AGAATGGTCTTATATGTTGTGTAGTGGTGTGTGGGCGTGTCGGAGTCACCTAGTGCAG | 8170 fluorescence intensity (a.u.) |
| GGTCTTGTCTGTTGTGTTAGCCATTTGTACCAACTCATGACGGAGTCACCTAGTGCAG | 12000 fluorescence intensity (a.u.) |
| GTTTCCTTCGTTTCAGATTACTCATTATTTTAGCTTTTTTCGGAGTCACCTAGTGCAG | 13800 fluorescence intensity (a.u.) |
| GTCCAGTGGACCAACCGGGTCACGGTCTCACGTGCCAAAGCGGAGTCACCTAGTGCAG | 8710 fluorescence intensity (a.u.) |
| ACTTTTTCCGAACCAAAATGGACTTCTTCCTTACGGTTACCGGAGTCACCTAGTGCAG | 8390 fluorescence intensity (a.u.) |
| AGTCACGAATCAAACAACCCCTTAAACTGTATTTGATTGTCGGAGTCACCTAGTGCAG | 8060 fluorescence intensity (a.u.) |
| CATTTTCTTGGTTTGGTCTTTTTTATTGTTGGGTGTGTTTCGGAGTCACCTAGTGCAG | 15500 fluorescence intensity (a.u.) |
| GCCTCTGTTCTTCCACTCATTATTATCATTTGCAGCTCCGCGGAGTCACCTAGTGCAG | 10400 fluorescence intensity (a.u.) |
